# Data published in PubChem BioAssay AID652256 (National Center for Advancing Translational Sciences (NCATS), 2013).
# The list shows a part of the results. Activity calls are given as the source filed them.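 The calls were made as follows: active = a half-inhibiting concentration could be measured and was below 100 µM; inactive = the rest.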
# Tested on: Thioredoxin reductase 1 (TXNRD1), rat
# Experiment: qHTS Assay for Inhibitors of Mammalian Selenoprotein Thioredoxin Reductase 1 (TrxR1): DTNB Assay
# Conditions: purified TrxR1, DTNB reduction, A412
# Description: The selenoprotein thioredoxin reductase (TrxR; EC 1.8.1.9) is a FAD containing homodimeric pyridine nucleotide-disulfide oxidoreductase with many cellular roles. Together with NADPH and its prime substrate thioredoxin (Trx), the enzyme forms the core of the Trx system. The mammalian Trx system exerts a wide spectrum of functions including redox regulation, antioxidant defense, regulation of transcription factors as well as support of cell growth and replication. Many of these functions involve the reduction of Trx, which may subsequently reduce a number of different substrates including ribonucleotide reductase, peroxiredoxins or NFkB. Mammalian TrxR itself also has a broad substrate specificity, reducing both protein and non-protein substrates, including low molecular weight compounds such as dehydroascorbate, lipoic acid, ubiquinone, and juglone. In addition, several drugs in clinical use for anticancer treatment are indeed known to target TrxR1. This orthogonal DTNB assay seeks to further characterize cherry picks. […]
# 15 nM TrxR1 is reduced by 250 microM NADPH in TE buffer [50 mM Tris-HCl (pH 7.5), 2 mM EDTA] in a 96-well microtiter plate. […] During compound incubation, NADPH consumption is followed by the decrease in absorbance at 340 nm using a VersaMax microplate reader (Molecular Devices) to determine substrate potential of the compound. […]
compound,measurement,value
COc1ccc(-c2nc(CS(=O)CC(=O)N3CCC4(CC3)OCCO4)c(C)o2)cc1 (stereo unspecified),Potency,1460 nM (active)
